Bioassay records as filed in PubChem BioAssay.
BRCA1 expr up: increases BRCA1 expression | Potency, µM (series often up to 46.1 µM), for the others: at the top dose activation, usual class: activators | 380,000 compounds, 1.1% hits | MCF7-BRCA1-FFLuc reporter, luminescence, 48 h; response scale: scaled: vehicle 0%, 10 µM genistein 100%; further: potency means the concentration at half of the fitted maximal effect; nearly all actives have a fitted effect of over 80% in size
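Using MCF7 cells harboring a BRCA1 firefly luciferase reporter, plated 2 h before compound pinning, the screen measured luminescence after 48 h incubation. Responses were normalized to DMSO and 10 microM genistein, then fitted for concentration-effect.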
ELG1 repair inh: blocks ELG1-dependent DNA repair in HEK293T cells | 330,000 compounds, 2.3% hits | Potency, µM (top dose mostly 46.1 µM), for the others: at the top dose activity change, negative = inhibition, actives largely listed as inhibitors | AID 504467 | HEK293T ELG1-luciferase reporter, luminescence, 16 h; DNA damage induced by 5-fluorouridine; further: potency means the concentration at half of the fitted maximal effect; on the % scale 0 is the no-effect control and ±100 the full control effect; nearly all actives have a fitted effect of over 55% in size
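Step one: seed 2,000 cells per well. Step two: pin-transfer compound or DMSO alongside 5-fluorouridine. Step three: incubate 16 hr, 37 °C, 5% CO2. Step four: add ONE-Glo, wait 30 min, read luminescence.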
Giardia kill: Giardia lamblia killing; AID 540267; activity change, % at 7.66 µM, hits read low; Giardia lamblia trophozoite viability; 340,000 compounds, 0.15% hits; in the data active means activity change below about -80%; inconclusive means between about -30% and that limit;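 further: parasites exposed to compound for two days anaerobically before the ATP read; on the % scale 0 is the no-effect control and ±100 the full control effect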
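Each well holds 100 Giardia trophozoites and compound. After two days (48 hrs) at 37 deg C in anaerobic conditions, ATP is quantified by luminescence.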
VP16 counter: inhibits Gal4-VP16 luciferase reporter, ROR gamma counter-screen; Potency, µM (top dose mostly 53.6 µM), for the others: at the highest dose activity, negative = inhibition, actives largely listed as inhibitors; 310,000 compounds, 3.5% hits; AID 2546; Drosophila S2 Gal4-VP16 UAS-luciferase, luminescence, 20 h;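 further: Gal4-VP16 expression switched on by copper sulfate through the metallothionein promoter; potency means the concentration at half of the fitted maximal effect; on the % scale 0 is the no-effect control and ±100 the full control effect; nearly all actives have a fitted effect of over 50% in size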
p53 reactivation: re-activators of mutant p53. H1299 p53-A138V BP100-luciferase reporter, luminescence, 24 h. Potency, µM (titrated, usually from 92.2 µM), for inactives: at the highest dose activity change, positive = activation, actives largely listed as activators. 320,000 compounds, 0.063% hits. AID 504706; further: potency means the concentration at half of the fitted maximal effect; % of control where 0% means no effect; nearly all actives have a fitted effect of over 45% in size
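H1299 (p53-null), stable ts p53-A138V + BP100-Luc; 1000 cells/well, Opti-MEM/10% FBS; cpd 4 pt, 1:5; 24 h, 37 deg C, 5% CO2; detection reagent 10 min RT; luminescence.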
RORg inh: inhibitors of mouse ROR gamma transcriptional activity. Drosophila S2 Gal4-RORgamma UAS-luciferase reporter, 20 h. 310,000 compounds, 5.4% hits. P51450. AID 2551. Potency, µM (highest dose often 53.6 µM), inactives show top-dose activity change, negative = inhibition, actives largely listed as inhibitors; further: potency means the concentration at half of the fitted maximal effect; on the % scale 0 is the no-effect control and ±100 the full control effect; nearly all actives have a fitted effect of over 60% in size
Target sequence (P51450 whole entry, looked up, the tested form may be a part): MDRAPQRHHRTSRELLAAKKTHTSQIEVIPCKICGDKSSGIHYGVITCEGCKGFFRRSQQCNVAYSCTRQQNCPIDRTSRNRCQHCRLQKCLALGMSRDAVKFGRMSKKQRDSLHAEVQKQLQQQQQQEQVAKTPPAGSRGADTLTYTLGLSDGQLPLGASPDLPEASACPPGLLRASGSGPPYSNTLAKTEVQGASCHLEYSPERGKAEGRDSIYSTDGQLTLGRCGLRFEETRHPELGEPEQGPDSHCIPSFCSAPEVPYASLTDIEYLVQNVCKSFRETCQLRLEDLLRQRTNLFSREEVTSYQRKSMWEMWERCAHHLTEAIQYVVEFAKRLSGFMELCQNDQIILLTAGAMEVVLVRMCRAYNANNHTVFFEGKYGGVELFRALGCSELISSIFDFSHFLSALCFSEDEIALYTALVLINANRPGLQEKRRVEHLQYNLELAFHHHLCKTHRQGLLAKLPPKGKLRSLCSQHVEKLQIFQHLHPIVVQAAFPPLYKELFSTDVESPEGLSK
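Drosophila Schneider cells stably carrying a metallothionein-driven Gal4 DBD–ROR gamma fusion and a UAS-Photinus luciferase reporter were exposed to compound for 1 hr, then induced with copper sulfate (700 uM final) for 20 hr at ambient temperature before luminescence reading.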
* marks the source's active call; other numbers are inactive results; ? = inconclusive; . = not tested or not shown; [ ] = remark or other dose. Rows were chosen to be rich in hits. Some 7.6% of all compounds tested hit in one or more screens of this group. Unless noted, the call rests on the fitted dose curve; in most records, active means well fitted curve in the direction sought with a large enough effect; inconclusive means small, poorly fitted or top-dose-only effect, or another doubt; inactive means no such curve, though single readings can be large; an effect the other way counts as inactive or inconclusive.

SMILES	BRCA1 expr up	ELG1 repair inh	Giardia kill	VP16 counter	p53 reactivation	RORg inh
c1ccc2c(c1)nnn2CNc1nccs1	6%	12%	16	-2%	-1%	-19%
Cc1ccc(C)c(NC(=S)N(CCc2nc3cc(C)c(C)cc3[nH]2)Cc2cccnc2)c1	-1%	?	2	-14%	2%	?
CCOc1ccc(N(C(C)=O)C2C=CS(=O)(=O)C2)cc1 (stereo not given)	0%	10%	-7	0%	14%	-22%
COc1ccc(C2=NN(C)C(=NCc3ccccc3)SC2)cc1	6%	14%	-12	5%	1%	?
O=C(OCn1ncc(Cl)c(Cl)c1=O)c1ccc(F)cc1	.	?	.	6.3µM*	-10%	?
CCC(=O)NNc1nc2c(C)cc(C)cc2s1	-1%	?	-2	?	-1%	13µM*
CC(C)NC(=O)N1CCCN(c2nc3ccc(Cl)cc3s2)CC1	15%	?	1	-18%	3%	?
CCOc1cc(C(=O)NC(=S)Nc2nc(C)cc(C)n2)cc(OCC)c1OCC	1%	?	0	?	-4%	11µM*
Cn1cccc1C(=O)N/N=C/c1c(Cl)cccc1Cl	6.3µM*	?	2	1%	?	-20%
[O-]/C(=C(\C(=S)NCc1ccco1)[n+]1ccccc1)c1ccccc1Br	6%	-10%	-1	10%	0%	22µM*
O=C(NNC(=O)c1cc2ccccc2o1)c1ccc(F)cc1	51%	?	7	.	18%	.
Cc1ccc(S(=O)(=O)CCc2nnc(NC(=O)c3cnccn3)s2)cc1	-5%	-8%	28	0%	?	-18%
O=C(NCc1ccccc1)c1ccc(Br)cc1Br	38%	?	7	?	1%	23%
Cc1ccc(NC(=O)CSc2nccn2Cc2ccccc2)cc1C	8.9µM*	?	1	-1%	?	5%
O=S(=O)(NC1CCN(Cc2ccccc2)CC1)c1cccc2cccnc12	1%	-3%	-3	-2%	-12%	-42%
COc1ccccc1NC(=S)N1CCC(c2nc3ccccc3o2)CC1	-9%	23%	-15	-12%	-21%	?
Cc1cc(OCC(=O)Nc2ccc(N3CCCC3)cc2)cc(C)c1Cl	-12%	-5%	-19	12%	-1%	0%
CCc1ccc(NC(=S)Nc2cccc(OC)c2)cc1	74%	?	-2	?	6%	7.9µM*
C=CC[C@@H]1C=C[C@@H](O/N=C(/C)CCC(=O)OC[C@@H]2O[C@H](C#Cc3ccccc3)C=C[C@@H]2Oc2ccc(C)cc2)[C@@H](CO)O1	.	.	.	-2%[10 µM]	.	1%[10 µM]
COC(=O)[C@@H]1[C@@H](C)OC(=O)N[C@H]1c1ccccc1	10%	13%	1	-3%	-5%	-4%
CN(Cc1c(F)cccc1Cl)C(=O)CNC(=O)c1cccs1	11µM*	?	-6	?	0%	0%
O=C(Nc1nc2ccccc2[nH]1)C12CC3CC(CC(C3)C1)C2	?	?	-7	10µM*	?	6.3µM*
CC(=O)Nc1cccc(C(=O)/C=C/c2ccc(C)cc2)c1	-77%	-14%	-5	?	?	13µM*
COC(=O)CSc1nnc(-c2ccccc2O)n1-c1ccc(C)cc1	14%	-3%	7	?	-5%	?
CC(C)(C)C(=O)Nc1ccc(C(=O)N/N=C/c2ccccc2OC(=O)c2ccccc2)cc1	-67%	?	13	?	4%	6.3µM*
COc1ccc(C(=O)NCCn2ccc3ccccc32)cc1	?	?	-2	.	22%	4%[0.365 µM]
O=c1c(-c2cc(F)cc(F)c2)nc2cnc(N3CCNCC3)nc2n1Cc1ccc(F)cc1	.	.	.	4.5µM*	.	3.2µM*
